Screening results deposited in PubChem by several laboratories.
TNF death inh – TNF-alpha cell death inhibition in Jurkat FADD-/- cells; 0.068% of 220,000 active; activation (protection from cell death), % at 10 µM; AID 463075; Jurkat FADD-/- TNF necroptosis rescue, ATP luminescence, 24 h; 0 = TNF only, 100 = no-TNF cells;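 active means activation, meaning protection from cell death, of at least 50% relative to plate controls; inactive means activation below 50%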;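 further: necroptosis triggered by 40 ng/mL TNF-alpha added together with compound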
Bim-Mcl-1 – disrupts Bim peptide binding to human Mcl-1. AID 1009. inhibition, % at 10 µM. Bead-based flow cytometry, Bim peptide-Mcl-1 binding. 0.1% of 190,000 active; in the data active means inhibition above about 40%;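 further: 0% = no compound tracer wells and 100% = peptide blocker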
Target sequence (Q07820 whole entry, looked up): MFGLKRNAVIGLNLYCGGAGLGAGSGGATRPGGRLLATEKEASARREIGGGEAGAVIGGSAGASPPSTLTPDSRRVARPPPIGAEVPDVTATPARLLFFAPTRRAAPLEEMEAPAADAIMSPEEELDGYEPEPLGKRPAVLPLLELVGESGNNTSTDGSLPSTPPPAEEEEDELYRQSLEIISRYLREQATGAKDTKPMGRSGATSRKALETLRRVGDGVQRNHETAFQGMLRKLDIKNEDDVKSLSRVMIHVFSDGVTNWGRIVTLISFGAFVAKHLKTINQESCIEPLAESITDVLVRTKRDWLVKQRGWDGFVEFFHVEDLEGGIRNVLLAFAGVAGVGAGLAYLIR
Calpain2 inh – inhibitors of pig calpain II. purified calpain II, fluorogenic peptide substrate, 30 min. inhibition, % at 16 µM. 0.37% of 220,000 active;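 active means inhibition above about 50%, limit read from the data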
Mcl1-Noxa inh – disrupts binding of human Mcl-1 to Noxa peptide. 1.5% of 220,000 active. AID 1022. TR-FRET Mcl-1/Noxa peptide binding, 2 h. Q07820. inhibition, % at 21.7 µM;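 active means compounds that cut the protein-peptide binding signal by more than 50% relative to plate controls in a single-dose test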;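 further: His-tagged Mcl-1 with rhodamine Noxa BH3 peptide and terbium anti-His antibody; 0% = Mcl-1 plus Noxa peptide wells and 100% = peptide-only wells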
zVAD death inh – L929 zVAD cell death inhibition | AID 1377 | viability rescue, % at 10 µM | L929 zVAD necroptosis rescue, ATP luminescence, 24 h; with zVAD 60 µM | 0.38% of 220,000 active;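 active means activation, scaled between plate controls, above about 75%, limit read from the data; inactive means activation under that limit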;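 further: 0% = zVAD with DMSO and 100% = DMSO alone without zVAD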
Mcl1-Bid inh – Mcl-1/Bid interaction inhibition. TR-FRET Mcl-1/Bid-Dy647 peptide binding, 1536-well. Q07820. AID 1021. inhibition, % at 21.7 µM. 0.97% of 220,000 active;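 active means compounds that cut the binding signal by more than half at the single screening dose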;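 further: His-tagged Mcl-1 with europium anti-His antibody binding Bid BH3 peptide; 0% = Mcl-1 plus peptide wells and 100% = peptide-only wells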
* = called active by the depositor; x = no result given. Compounds with a hit are over-represented: about 2.8% of the library has one in this group of screens.

SMILES	TNF death inh	Bim-Mcl-1	Calpain2 inh	Mcl1-Noxa inh	zVAD death inh	Mcl1-Bid inh
COCCCN(C(=S)NC(=O)C12CC3CC(CC(C3)C1)C2)c1c(N)n(Cc2ccccc2)c(=O)[nH]c1=O	-1	-5	-20	7	24	-56
COCCn1c(=N)c(C(=O)NCCc2ccc(OC)cc2)cc2c(=O)n3cccc(C)c3nc21	-16	-1	x	x	-1	x
COc1ccc(-c2nn3c(-c4ccncc4)nnc3s2)cc1OC	-2	x	x	x	1	x
N#C/C(=C\c1ccc([N+](=O)[O-])o1)c1nc2ccccc2[nH]1	-8	0	-37	39	46	-20
O=C(CNC(=O)c1ccc([N+](=O)[O-])cc1)N/N=C\c1ccc(OC(=O)c2ccccc2)cc1	-10	19	-2	42	0	75*
CCCOc1ccc(N2C(=O)CC(SCc3nc4ccccc4[nH]3)C2=O)cc1 (centres undefined)	1	1	26	-6	-2	-24
Nc1ccc2c(c1)-c1ccccc1S(=O)(=O)N2	-1	2	-10	52*	0	-61
COc1cc(C2C(N3C(=O)c4ccccc4C3=O)C(=O)N2c2cccc(C)c2)cc(OC)c1OC (centres undefined)	-2	-4	-3	9	0	-3
Cc1c(Br)c([N+](=O)[O-])nn1C(C)C(=O)Nc1c(C)n(C)n(-c2ccccc2)c1=O (centres undefined)	-2	0	8	-7	0	-40
CCOC(=O)c1ccc2c(c1)C1C=CCC1C(C(=O)O)N2 (centres undefined)	-3	3	-69	104*	2	62*
O=C(N/N=C\c1c(O)ccc2ccccc12)c1ccc(Cn2cccn2)o1	-6	0	-181	51*	3	-70
O=C1c2ccccc2C(=O)c2c1ccc1c(=O)n(-c3ccccc3)[nH]c21	1	-2	2	22	3	-71
O=C(C[n+]1cc(-c2ccccc2)n2c1CCC2)N1c2ccccc2Sc2ccccc21	1	-3	-1	7	1	90*
O=c1cc(CO)oc(C(Nc2ccccn2)c2ccsc2)c1O (centres undefined)	-1	-2	-17	48	2	6
C=CCn1c(SCC(=O)NCCOC)nnc1-c1cc2c(s1)CCC(CC)C2 (centres undefined)	2	-3	-5	-7	0	-7
Cc1cccc2sc(NC(=O)C3c4ccccc4Oc4ccccc43)nc12	-4	0	-3	6	0	4
CC(C)CCn1c2ccccc2c2cc(CC(N)=O)ccc21	-4	x	-16	16	1	8
CCCN1C=CC(=C/C=C(\C#N)C(=O)OCC)C=C1	3	-5	18	-14	89*	-49
COC/C=C/C1=CC2=CC(=O)C(C)(OC(=O)c3cnc4ccccc4n3)C(=O)C2=CN1CCCCO (centres undefined)	0	x	35	28	0	-34
O=c1nc2s/c(=C\c3ccco3)c(=O)n2nc1Cc1ccc(F)cc1	-2	-2	5	65*	0	-31
COc1cc2c(cc1OC)CC(=O)NC=C2	1	-1	37	4	2	-21
N#Cc1cccc(NC(=O)CSc2ccc3c4c(cccc24)C(=O)c2ccccc2-3)c1	0	-1	-51	22	-1	74*
NC(=O)NOCc1ccc(F)cc1Cl	1	-2	-2	-4	28	-14
Fc1ccc(OCc2nc3ccccc3s2)cc1	0	-1	12	-3	1	-3
CC(C)CCN(C(=O)Cc1ccc(Cl)c(Cl)c1)c1c(N)n(Cc2ccccc2)c(=O)[nH]c1=O	-1	0	-21	2	1	-4
SMILES	TNF death inh	Bim-Mcl-1	Calpain2 inh	Mcl1-Noxa inh	zVAD death inh	Mcl1-Bid inh
CC(=O)Nc1sc(N/N=C\c2ccccc2F)nc1-c1cccs1	1	-8	-59	62*	3	-9
CC(C)(C)C1=CC=C(C(C)(C)C)C(=O)C1=O	-18	x	28	89*	20	17
Cc1ccc(-c2cc(C(=O)Nc3ccccn3)c3ccccc3n2)o1	-2	-2	-153	82*	1	0
COc1ccc2oc(C(=O)OCC(=O)NCCN3C(=O)CSC3=O)c(C)c2c1	0	-5	-274	6	1	-11
COC(=O)CCNCCSc1nnc(-c2ccco2)n1Cc1ccccc1	3	x	-7	16	0	-3
CN1CCN(c2nc3nonc3nc2N2CCN(C)CC2)CC1	-1	0	-4	-3	1	-17
O=C(Cc1ccccc1[N+](=O)[O-])NCCSCc1c(F)cccc1Cl	-4	-3	-16	12	0	-20
O=[N+]([O-])c1cc(Cl)cc2c1nc(NCCO)c1ccccc12	-5	x	-22	24	0	10
Cn1ccnc1SCC(=O)Nc1sccc1C#N	0	0	-73	37	4	-39
CC(C)(C)C1CCC(=NNC(=O)c2cc3c(s2)CCCC3)CC1 (centres undefined)	4	31	10	-2	1	7
CCCN(CCC)C(=O)c1ccc2c(=O)n(Cc3ccco3)c(=S)[nH]c2c1	4	-2	25	13	0	-32
CN1C(=O)NC(c2cccc(O)c2)C(C(=O)c2cccs2)C1(O)C(F)(F)F (centres undefined)	0	-4	8	-17	0	-13
Clc1ccc(-c2csc(N/N=C/c3cccnc3)n2)c(Cl)c1	1	-3	-18	58*	2	42
CC(C)Cn1c(-c2csc3c2CCCC3)n[nH]c1=S	-1	-3	50*	15	0	-42
O=C(CCCc1nc2ccccc2s1)NCc1ccc(F)cc1	1	-2	8	10	1	-4
CC(C)c1ccc(S(=O)(=O)/N=C2/C=C(Sc3ncn[nH]3)C(=O)c3ccccc32)cc1	-9	27	13	105*	2	49
CCN(CC)c1ccc(NC(=O)CCNC(=O)c2ccco2)cc1	1	-1	-7	79*	1	-74
COc1cccc(/C=N/NC(=O)c2ccc3nc[nH]c3c2)c1O	0	x	-5	48	1	-85
CCOc1cccc2cc(C(C)=O)oc12	4	-2	-14	12	1	-4
CC(C)c1onc(C(=O)Nc2cccnc2Cl)c1[N+](=O)[O-]	0	2	56*	12	0	-24
CCN(CC)c1ccc(N2C(=O)C3CCCCC3C2=O)cc1[N+](=O)[O-] (centres undefined)	2	-1	26	3	1	-23
C/C(=N/NC(=O)c1cc(O)c(O)c(O)c1)c1ccc([N+](=O)[O-])cc1	-1	8	-20	59*	1	-50
CCC(=O)Nc1ccc(C(=O)Cn2nc(C(=O)O)c3ccccc3c2=O)cc1	x	0	-319	56*	x	-20
CC1(c2ccc(Cl)cc2)NC(=O)N(CC(=O)N2CCCC2)C1=O (centres undefined)	-3	-3	-18	-10	0	-14
